Data as given in PubChem BioAssay (NCATS).
Results filed as inconclusive are left out. Calls of active or inactive are those of the source. Calls come from the whole dose curve; as a rule, active = well fitted curve in the direction sought with a large enough effect; inconclusive = small, poorly fitted or top-dose-only effect, or another doubt; inactive = no such curve, though single readings can be large; an effect the other way counts as inactive or inconclusive.

Tests used:
OV90 = experiment: Primary qHTS to identify gynecologic anti-cancer compounds using libraries of approved drugs and bioactive compounds (AID 1345084); details: Gynecologic cancer cell panel viability, ATPlite luminescence, 48 h; series mostly up to 57.5 µM; note: nearly all actives have a fitted effect of over 55% in size
How it was run: (§1)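 Measured: luminescence after ATPlite addition (15 min, RT). Exposure: 48 h, 37 C, 5% CO2.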

PA-1 = experiment: as above; details: Gynecologic cancer cell panel viability, ATPlite luminescence, 48 h; series mostly up to 57.5 µM
How it was run: as §1

Tov-21-G = experiment: as above; details: Gynecologic cancer cell panel viability, ATPlite luminescence, 48 h; series mostly up to 57.5 µM
How it was run: as §1

Tov112D = experiment: as above; details: Gynecologic cancer cell panel viability, ATPlite luminescence, 48 h; series mostly up to 57.5 µM
How it was run: as §1

[1] = Drug repurposing screens with cells derived from glioblastoma tumor samples (AID 1345199); details: GBM patient neurospheres viability, ATP luminescence, 48 h; note: nearly all actives have a fitted effect of over 40% in size
How it was run: (§2)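 Primary testing used CD133+ neurospheres from four GBM patients, seven concentrations, 48 h exposure and ATP-based viability; confirmation added three slower-growing patient lines.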

astro = experiment: as above; details: viability, ATP luminescence, 48 h; series mostly up to 45.9 µM
How it was run: as §2

SKOV3 = experiment: Primary qHTS to identify gynecologic anti-cancer compounds using libraries of approved drugs and bioactive compounds (AID 1345084); details: Gynecologic cancer cell panel viability, ATPlite luminescence, 48 h; series mostly up to 57.5 µM; note: nearly all actives have a fitted effect of over 55% in size
How it was run: as §1

[2] = qHTS assay to identify inhibitors of the type 1 interferon - major histocompatibility complex class I in skeletal muscle: Counter screen cell viability and HiBit confirmation (AID 1347412); details: iHSKM muscle cells + IFN-b, HiBiT or CellTiter-Glo, 24 h; note: nearly all actives have a fitted effect of over 60% in size
How it was run: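 CRISPR HLA-B*08:01-HiBit immortalized human myoblasts (C25cl48) stimulated with 4 ng/ml IFN-beta and compounds (12-point 1:3, top 46 uM final) for 24 h at 37 C. Duplicate plates read by HiBit lytic luminescence or CellTiter Glo ATP.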
% is set by controls: 0 for no effect and ±100 for the full control effect; potency is the fitted concentration of half-maximal effect.

O=C1[C@H](O[C@@H]2O[C@H](CO)[C@@H](O)[C@H](O)[C@H]2O)Oc2ccccc2N1O
inactive: Potency (OV90) | Potency (PA-1) | Potency (Tov-21-G) | Potency (Tov112D)

CCOC(=O)[C@H]1O[C@@H]1C(=O)N[C@@H](CC(C)C)C(=O)NCCC(C)C
inactive: Potency (OV90) | Potency (PA-1) | Potency (Tov-21-G) | Potency (Tov112D)

C=C(C)C1CC2(CO)C(=CC1=O)CCC(O)C2C (centres undefined)
inactive: Potency (OV90) | Potency (PA-1) | Potency (Tov-21-G) | Potency (Tov112D)

C=C1CCC2C(C)(C)CC(=O)CC2(C)C1CCC(C)CCOC(C)=O (centres undefined)
inactive: Potency (OV90) | Potency (PA-1) | Potency (Tov-21-G) | Potency (Tov112D)

O=C1NC(=Nc2ccccc2F)S/C1=C\c1ccc(C(=O)O)cc1
inactive: Potency (OV90) | Potency (PA-1) | Potency (Tov-21-G) | Potency (Tov112D)

O=C(O)Cc1nn(Cc2nc3cc(C(F)(F)F)ccc3s2)c(=O)c2nccnc12
inactive: Potency (OV90) | Potency (PA-1) | Potency (Tov-21-G) | Potency (Tov112D)

OC[C@H]1O[C@@H](n2cnc3c2NC=NC[C@H]3O)C[C@@H]1O
inactive: Potency (OV90) | Potency (PA-1) | Potency (Tov-21-G) | Potency (Tov112D) | activity, negative = cell killing ([1]; at 45.9 µM (top of the series), tumour line B) 2.62% | activity, negative = cell killing ([1]; at 45.9 µM (top of the series), tumour line D) -21% | activity, negative = cell killing ([1]; at 46 µM (top of the series), tumour line A) -9.89% | activity, negative = cell killing ([1]; at 46.1 µM (top of the series), tumour line C) 8.32% | Potency (astro)

O=C(O)C[C@H](O)C[C@H](O)/C=C/c1c(C2CC2)nc2ccccc2c1-c1ccc(F)cc1
active: Potency (PA-1) 10 µM | Potency (Tov112D) 11.2 µM | Potency (astro) 0.398 µM

COc1ccc2c(c1)OC[C@]1(O)c3cc4c(cc3O[C@H]21)OCO4
inactive: Potency (OV90) | Potency (SKOV3) | Potency (Tov-21-G) | Potency (Tov112D)

C=C[C@@]1(C)CC(=O)C2[C@](C)(O1)[C@@H](OC(C)=O)[C@@H](O)[C@H]1C(C)(C)CCC[C@]21C (some centres undefined)
inactive: activity change, negative = cytotoxicity (PA-1) 5.09% [at 11.6 µM] | activity change, negative = cytotoxicity (Tov-21-G) 0.473% [at 11.6 µM] | activity change, negative = cytotoxicity (Tov112D) 4.2% [at 11.6 µM]

CC/C=C/CC1=C(CCCCCCCC(=O)O)CCC1=O
inactive: Potency (OV90) | Potency (PA-1) | Potency (Tov-21-G) | Potency (Tov112D)

CNc1nc(Nc2cnn([C@H]3CCN(C4COC4)C[C@@H]3F)c2Cl)ncc1C(F)(F)F
inactive: Potency (OV90) | Potency (SKOV3) | Potency (Tov-21-G) | Potency (Tov112D)

Cc1cc(Nc2ncc(Cl)c(Nc3ccccc3S(=O)(=O)C(C)C)n2)c(OC(C)C)cc1C1CCNCC1
active: Potency ([2]; Viability) 27.9 µM
inactive: Potency (PA-1) | Potency (Tov-21-G) | Potency (Tov112D)

CC(C)C1(O[C@@H]2O[C@H](CO)[C@@H](O)[C@H](O)[C@H]2O)CC=C(CO)CC1 (some centres undefined)
inactive: Potency (OV90) | Potency (SKOV3) | Potency (Tov-21-G) | Potency (Tov112D)

CNC(=O)c1ccc(Nc2ncc(C(F)(F)F)c(NCc3nccnc3N(C)S(C)(=O)=O)n2)cc1
inactive: activity change, negative = inhibition ([2]; Viability, at 45.9 µM (top of the series)) -7.39%
active: Potency (PA-1) 4.47 µM | Potency (Tov112D) 22.4 µM | Potency ([2]; HiBiT) 3.52 µM

C=C1CC[C@@H]2[C@](C)(CC[C@H](O)[C@@]2(C)CCC=C(C)C)[C@@H]1Cc1c[nH]c2ccccc12
inactive: Potency (OV90) | Potency (PA-1) | Potency (Tov-21-G) | Potency (Tov112D)

CC1(C)C[C@H]2C3=CCC4[C@@]5(C)CC[C@H](O[C@H]6O[C@H](C(=O)O)[C@@H](O)[C@H](O)[C@H]6O[C@H]6O[C@H](CO)[C@@H](O)[C@H](O)[C@H]6O[C@@H]6O[C@H](CO)[C@@H](O)[C@H](O)[C@H]6O)[C@](C)(CO)C5CC[C@@]4(C)[C@]3(C)CC[C@@]2(C)[C@H](O[C@@H]2OC[C@H](O)[C@H](OC3O[C@H](CO)[C@@H](O)[C@H](O)[C@H]3O)[C@H]2O)[C@@H]1O (some centres undefined)
inactive: activity change, negative = cytotoxicity (OV90) -1.3% [at 6.55 µM] | activity change, negative = cytotoxicity (SKOV3) -2.8% [at 6.55 µM] | activity change, negative = cytotoxicity (Tov-21-G) 3.65% [at 6.55 µM] | activity change, negative = cytotoxicity (Tov112D) -3.08% [at 6.55 µM]

CC(C)Nc1cc(-c2c[nH]c(C(=O)N[C@H](CO)c3cccc(Cl)c3)c2)c(Cl)cn1
inactive: Potency (SKOV3) | Potency (Tov112D)

CC1(C)CC(=O)N(CCCCN2CCN(c3ncccn3)CC2)C(=O)C1
inactive: Potency (OV90) | Potency (SKOV3) | Potency (Tov-21-G) | Potency (Tov112D)

COc1cc2c(Nc3ccc(Cl)c(Cl)c3F)ncnc2cc1OCC1C[C@@H]2CN(C)C[C@@H]2C1 (some centres undefined)
active: Potency (OV90) 20 µM | Potency (SKOV3) 14.1 µM | Potency (Tov112D) 17.8 µM | Potency ([2]; HiBiT) 19.8 µM | Potency ([2]; Viability) 17.6 µM

O=C(Nc1cccnn1)N1CCC(=Cc2cccc(Oc3ccc(C(F)(F)F)cn3)c2)CC1
inactive: Potency (Tov-21-G) | Potency (Tov112D)

CCOc1cc2ncc(C#N)c(Nc3ccc(OCc4ccccn4)c(Cl)c3)c2cc1NC(=O)/C=C/CN(C)C
inactive: Potency (OV90) | Potency (Tov112D)
active: Potency ([2]; HiBiT) 1.57 µM

C=C[C@](C)(CC/C=C(\C)C(=O)O)O[C@@H]1OC[C@H](O)[C@H](O)[C@H]1O
inactive: Potency (OV90) | Potency (SKOV3) | Potency (Tov-21-G) | Potency (Tov112D)

CC1(C)CC[C@]2(C(=O)O)CC[C@]3(C)C(=CCC4[C@@]5(C)CCC(O[C@@H]6OC[C@H](O)[C@H](O)[C@H]6O[C@@H]6O[C@H](CO)[C@@H](O)[C@H](O)[C@H]6O)[C@@](C)(CO)C5CC[C@]43C)[C@@H]2C1 (some centres undefined)
inactive: Potency (OV90) | Potency (SKOV3) | Potency (Tov-21-G) | Potency (Tov112D)

CC1CCC2(C(=O)OC3OC(CO)C(O)C(O)C3O)CCC3(C)C(=CCC4C5(C)CC(O)C(O)C(C)(C(=O)O)C5CCC43C)C2C1(C)O (centres undefined)
inactive: Potency (OV90) | Potency (SKOV3) | Potency (Tov-21-G) | Potency (Tov112D)
